Reference: PubChem BioAssay AID1159524 (National Center for Advancing Translational Sciences (NCATS), 2015)
Where “and” joins values, the source holds several entries; their conditions need not be identical. Identical values can stand only once. The whole screen tested about 410,000 compounds, of which about 5,100 (1.2%) were called active. Roughly 8% stayed inconclusive and do not appear here. The sample holds actives, similar compounds and a random draw of the others, so the mix is not that of the screen. Calls come from the whole dose curve; tested in HEK293T cells.

Assay: High Throughput Screening for Foot and Mouth Disease Virus Antivirals; note: read-out not given here; nearly all actives have a fitted effect of over 45% in size
Details: FMDV antiviral cell-based qHTS; series mostly up to 57.9 µM; activity change, negative = inhibition: at the top concentration
% is set by controls: 0 for no effect and ±100 for the full control effect; potency is the fitted concentration of half-maximal effect.

Row | SMILES | activity change, negative = inhibition | Potency
1 | CC1C(C)N(C(=O)CCl)c2ccccc2N1C(=O)CCl (stereo not drawn) |  | 3.55 µM (active)
2 | Cc1nc(/N=C(\N)NC(=O)NC2CCCCC2)nc2ccccc12 |  | 31.6 µM (active)
3 | CCc1ccccc1OCCSc1nc(-c2cccs2)nc2cc(=O)[nH]n12 |  | inactive
4 | Cc1occc1C(=O)Nc1cccc(S(=O)(=O)N2CCOCC2)c1 | 15.8% (inactive) | 
5 | COc1ccc(C(=O)N2CCC3(CCCN(C(c4ccccc4)c4ccccc4)C3)CC2)cc1 | 2.28% (inactive) | 
6 | CC(OC(=O)CN1C(=O)C2CCCCC2C1=O)C(=O)Nc1ncc(Cl)cc1Cl (stereo not drawn) | -9.05% (inactive) | 
7 | Cn1c(SCC(=O)N2CCCc3ccccc32)nc2ccccc2c1=O |  | 12.6 µM (active)
8 | CCN(CC(=O)NC1CCS(=O)(=O)C1)S(=O)(=O)c1ccccc1 (stereo not drawn) | -18.6% (inactive) | 
9 | COc1ccc(NC(=O)CCN2CCN(CCO)CC2)cc1 | 11.4% (inactive) | 
10 | OC[C@@H]1CN(C2CCCC2)C[C@H](n2cnc3c(NC4CCC4)ncnc32)O1 | -7.88% (inactive) | 
11 | FC(F)(F)c1ccccc1-c1nc(-n2ccnc2)c2ccccc2n1 | -7.33% (inactive) | 
12 | CNS(=O)(=O)c1cccc(C(=O)OCC(=O)N2c3ccccc3NC(=O)C2(C)C)c1 | -4.37% (inactive) | 
13 | Cc1ccccc1NC(=O)Cn1c(=O)n(CCCCC(=O)NCc2ccccc2Cl)c(=O)c2ccccc21 | -24.8% (inactive) | 
14 | CNc1ccc(-c2nc(-c3ccccc3C)no2)cc1[N+](=O)[O-] | 67.5% (inactive) | 
15 | O=C(Cc1ccccc1)Nc1sc2c(c1C(=O)Nc1ccc(Br)cc1)CCC2 | -16.6% (inactive) | 
16 | CC(=O)N1CCCc2cc(S(=O)(=O)N3CCC(C(=O)NC4CCCCC4)CC3)ccc21 | -3.68% (inactive) | 
17 | CCc1ccc(C(=O)NNC(=O)C2CCN(c3ncnc4sc(C)c(C)c34)CC2)cc1 |  | 31.6 µM (active)
18 | Cc1csc(-c2coc3cc(O[C@@H]4O[C@H](CO)[C@@H](O)[C@@H](O)[C@H]4O)ccc3c2=O)n1 | 16% (inactive) | 
19 | CN1CCC2(CC1)CCN(S(=O)(=O)c1ccccc1)CC2 | -4.56% (inactive) | 
20 | O=c1c(O)c(-c2ccc(O)cc2)oc2ccccc12 | 39.4% (inactive) | 
21 | Cc1ccc(SCC(=O)Nc2ccc3oc(-c4ccccc4F)nc3c2)cc1 | -0.835% (inactive) | 
22 | CCCCCCCCCCOC(=O)Cn1c(COc2cccc(OC)c2)[n+](C)c2ccccc21 |  | 28.2 µM (active)
23 | Nc1nc(/C(=C/CC(=O)O)C(=O)N[C@@H]2C(=O)N3C(C(=O)O)=CCS[C@H]23)cs1 | -8.05% (inactive) | 
24 | Cc1cccc2c3c(ccc12)C1=C(C(=O)C3=O)C(C)CO1 (stereo not drawn) | -20.6% (inactive) | 

Row | SMILES | activity change, negative = inhibition | Potency
25 | C/C(=N\NC(=O)c1ccccc1F)c1ccccn1 |  | 12.6 µM (active)
26 | CC1CN/C(=C\C(=O)c2ccc(Br)cc2)C(=O)N1 (stereo not drawn) |  | 12.6 µM (active)
27 | COc1ccccc1NC(=O)c1oc2ccccc2c1NC(=O)COc1ccccc1OC | 2.02% (inactive) | 
28 | CCN(C(=O)CSc1nnnn1-c1ccccc1OC)C1CCS(=O)(=O)C1 (stereo not drawn) | 17.3% (inactive) | 
29 | Oc1c(C(c2ccc(F)cc2)N2CCN(Cc3ccccc3)CC2)sc2nc(-c3ccco3)nn12 (stereo not drawn) | -0.194% (inactive) | 
30 | Cc1ccc2nc(NC(=O)c3nc(SCc4ccccc4F)ncc3Cl)sc2c1 | -21.4% (inactive) | 
31 | CC(C)c1nccn1S(=O)(=O)c1cc([N+](=O)[O-])ccc1Cl | -7.03% (inactive) | 
32 | CCOc1ccc(C)cc1S(=O)(=O)NC1CCCCCC1 | 67.9% (inactive) | 
33 | COc1ccc(NC(=O)CN(C)C(=O)c2ccc(NC3CC3)c([N+](=O)[O-])c2)cc1 | -6.5% (inactive) | 
34 | CC(=O)N1CCCc2cc(S(=O)(=O)N3CCCC(C(=O)N4CCN(c5cccc(Cl)c5)CC4)C3)ccc21 (stereo not drawn) |  | 17.8 µM (active) and 12.6 µM (active)
35 | CC1C(=O)N(Cc2ccccc2)c2ccccc2N1C(=O)c1ccccc1 (stereo not drawn) |  | 31.6 µM (active)
36 | O=C(NCC(c1ccc(Cl)cc1)N1CCOCC1)c1ccccc1F (stereo not drawn) | -11% (inactive) | 
37 | COc1ccccc1CNc1nc(-c2c(C)noc2C)nc2ccccc12 | -10.6% (inactive) | 
38 | CCc1c(C)sc(NC(=O)C2c3ccccc3Oc3ccccc32)c1C(=O)OC(C)C | 0% (inactive) | 
39 | CCn1c2ccccc2c2cc(CN3CCN(Cc4cccc(Cl)c4)CC3)ccc21 | 13.2% (inactive) | 
40 | Cc1ccc(C(=O)COC(=O)CCCC(=O)NC2CCCCC2)cc1[N+](=O)[O-] | 0.0132% (inactive) | 
41 | O=C(Oc1cc(OC(=O)c2ccccc2)c2c(c1)OC(c1ccc(OC(=O)c3ccccc3)c(OC(=O)c3ccccc3)c1)[C@@H](OC(=O)c1ccccc1)C2)c1ccccc1 (stereo partly drawn) | 7.22% (inactive) | 
42 | CC(=O)OC1C2(CC3N4C(=O)C5(CO)SSC4(CC31O)C(=O)N5C)OC(C)C(C)(C)C2=O (stereo not drawn) |  | 2 µM (active)
43 | CC1CCN(S(=O)(=O)c2ccc3c(ccn3CC(=O)O)c2)CC1 | -5.95% (inactive) | 
44 | CCc1ccccc1N1C(=O)CN(S(=O)(=O)CC)CC1(C)C(=O)NC1CCCCC1 (stereo not drawn) | 0% (inactive) | 
45 | NCCCNCCCCN(CCCN)/[N+]([O-])=N/O | -17.2% (inactive) | 
46 | CCOc1ccc(CNC(=O)c2cccc(Nc3nc4ccccc4n4nnnc34)c2)cc1OC |  | 7.08 µM (active)
47 | FC(F)(F)c1cccc(-c2cn[nH]c2C2CCCN(Cc3cccn3-c3ccccn3)C2)c1 (stereo not drawn) | -11.1% (inactive) | 
48 | O=C(c1ccc2c(c1)N(Cc1ccccc1)C(=O)c1ccccc1S2(=O)=O)N1CCCC1 | 3.75% (inactive) | 

Row | SMILES | activity change, negative = inhibition | Potency
49 | CCNS(=O)(=O)c1ccc(CCC(=O)N2CCN(c3ccc(OC)cc3)CC2)cc1 | -11.2% (inactive) | 
50 | O=C(c1cccc(C(=O)N2CCN(c3ccc(F)cc3)CC2)c1)N1CCN(c2ccc(F)cc2)CC1 |  | 39.8 µM (active)
51 | Cc1ccc(Cl)c(OCC(=O)N(C)CC(=O)Nc2ccc(N3CCOCC3)cc2)c1 | -9.29% (inactive) | 
52 | COc1cccc(-c2nc(CS(=O)(=O)CC(=O)N3CCN(c4cc(C)ccc4C)CC3)c(C)o2)c1 |  | 20 µM (active)
53 | CCn1ccnc1C[C@@H]1COc2ccccc2O1 | 6.47% (inactive) | 
54 | N#CC1=C(N)Oc2cc(O)ccc2C1C1CCCCC1 (stereo not drawn) | -23.5% (inactive) | 
55 | Cc1nc2cnc(N3CCN(C)CC3)nc2n(CCC#N)c1=O | -6.36% (inactive) | 
56 | CCN1CCN(c2ncc3c(n2)CC(c2ccccc2O)CC3=O)CC1 (stereo not drawn) | -14.9% (inactive) | 
57 | Cc1ccc(-n2nc(C)c3c(C)cc(=O)n(CC(=O)Nc4ccc(C(C)C)cc4)c32)cc1 | -2.61% (inactive) | 
58 | CC(C)(C)OC(=O)NNc1c2ccccc2nc2ccccc12 |  | 20 µM (active)
59 | Cc1ccc(/C(=C/CN2CCCC2)c2ccccn2)cc1 | 1.29% (inactive) | 
60 | COCCn1c(=O)c(-c2cccs2)nc2cncnc21 | -16.5% (inactive) | 
61 | CCc1nc(C)cn1S(=O)(=O)c1cc([N+](=O)[O-])ccc1Cl |  | 20 µM (active)
62 | COc1ccc(CCNC(=O)C2CCCN2C(=O)Nc2ccccc2)cc1OC (stereo not drawn) | -5.27% (inactive) | 
63 | CC(=O)Nc1ccc(NC(=O)CC2CCCC2)cc1 | 55.7% (inactive) | 
64 | N#Cc1cccc(-c2ccc3ncnc(NCc4cccs4)c3c2)c1 | -17.2% (inactive) | 
65 | Cc1cc(-c2n[nH]c(=S)n2/N=C/C(Br)=C/c2ccccc2)n[nH]1 |  | 35.5 µM (active)
66 | COCCn1c(SCC(=O)c2cc(C)ccc2C)nc2cc(C(=O)NC3CCCC3)ccc2c1=O | -5.56% (inactive) | 
67 | CCOC(=O)c1c(-c2ccc(OC)cc2)oc2ccc(OCc3ccc(C(=O)OC)cc3)cc12 | -24.4% (inactive) | 
68 | O=C(c1csnn1)N1CCC2(CC1)CN(c1ncccn1)C2 | -1.68% (inactive) | 
69 | COCc1c(C(=O)NC2CCCCC2)cnn1-c1nccc(-c2ccccc2OC)n1 | -1.95% (inactive) | 
70 | OC[C@@H]1CN(Cc2cccs2)C[C@H](n2cnc3c(Nc4ccccc4)ncnc32)O1 | 4.4% (inactive) | 
71 | Cc1ccc(-c2cn3c(n2)sc2cc(C(=O)NCCCc4ccccc4)ccc23)cc1 | 14.8% (inactive) | 
72 | COC(C[C@H](O)CC(=O)[C@@H](C)OCc1ccccc1)OC | -7.66% (inactive) | 

Row | SMILES | activity change, negative = inhibition | Potency
73 | COc1ccc(OC)c(CNC(=O)CN2C(=O)CCn3nc(-c4cn(C)c5ccccc45)cc32)c1 | -24.5% (inactive) | 
74 | COc1ccc(CCNc2nc3ccc(C)cc3n3cnnc23)cc1OC | -23.1% (inactive) | 
75 | O=C(c1ccco1)N(Cc1nc2ccccc2c(=O)[nH]1)C1CCCC1 | -1.37% (inactive) | 
76 | CCC(=O)N1CCc2cc(CNS(=O)(=O)c3ccc(Br)s3)ccc21 | 3.48% (inactive) | 
77 | Cc1ccc(-n2c(=O)c3cccnc3n2CC(=O)NCc2ccc(F)cc2)cc1C | 2.88% (inactive) | 
78 | Cc1cc(C)cc(-n2c(SCC(=O)NCC3CCCO3)nc3c([nH]c4ccccc43)c2=O)c1 (stereo not drawn) | 0.888% (inactive) | 
79 | N#CCCn1cnc2ccccc21 | -16% (inactive) | 
80 | C=CCOc1ccc(/C=C/C(=O)OC(C)C(=O)Nc2ccc(NC(C)=O)cc2)cc1 (stereo not drawn) | -10.8% (inactive) | 
81 | Cc1ccc2oc(C(=O)Nc3ccc(S(=O)(=O)N4CCCCCC4)cc3)cc(=O)c2c1 | -6.89% (inactive) | 
82 | O=C(O)c1ccc(N/N=C/c2ccc3ncccc3c2)cc1 |  | 2.82 µM (active)
83 | Cc1csc2nc(COC(=O)c3ccccc3NC(=O)c3ccccc3Cl)cc(=O)n12 | -8.02% (inactive) | 
84 | CCc1ccc(OCC(=O)N2CCN(CC(=O)Nc3ccccc3Cl)CC2)cc1 | -11.6% (inactive) | 
85 | CN[C@@H]1[C@H](O[C@H]2[C@H](O[C@H]3[C@H](O)[C@@H](O)[C@H](N=C(N)N)[C@@H](O)[C@@H]3N=C(N)N)O[C@@H](C)[C@]2(O)CO)O[C@@H](CO)[C@H](O)[C@H]1O | 3.92% (inactive) | 
86 | CNc1ncnc2ccc(-c3cccc(NS(C)(=O)=O)c3)cc12 | -18.8% (inactive) | 
87 | CSc1ccc(CCNC(=O)c2ccc3c(c2)nc2n3CCOC2)cc1 | -16.6% (inactive) | 
88 | CCOc1ccccc1C(=O)NCC(c1ccc(N(C)C)cc1)N1CCCC1 (stereo not drawn) | -27.2% (inactive) | 
89 | Cc1ccc(OCCSc2nc3ccc(NC(=O)COc4ccc(C)cc4)cc3s2)cc1 | -5.33% (inactive) | 
90 | Nc1ccc2c(c1)C(=Cc1cccnc1)c1ccccc1-2 | 9.55% (inactive) | 
91 | Cc1ccc(-c2ccc(C(=O)N3CCc4nnc(CNC(=O)c5ccccc5)n4CC3)cc2)cc1 | 9.83% (inactive) | 
92 | O=S1(=O)CCC(NC(=S)SCc2ccccc2Br)C1 (stereo not drawn) |  | 15.8 µM (active)
93 | COc1ccc(CCNC(=O)c2ccc(CS(=O)(=O)c3ccc(Br)cc3)o2)cc1OC |  | 31.6 µM (active)
